Screening data as filed in PubChem.
BL2 CD40 inh = CD40 pathway inhibition in BL2 cells; inhibition, % at 10 µM; 0.94% of 83,000 active; AID 1053188; BL2 NF-kB luciferase reporter, CD40L-induced, 4 h;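 active = mean inhibition of at least 50% with a set share of replicates also reaching that level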;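 also: 0% = neutral control wells and 100% = IKK inhibitor VII at 50 µM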
An asterisk follows results filed as active; + = active, no number; ! = repeats disagree; [ ] = another dose, or the depositor's remark. Many of the other results were omitted from the sample, so hits are more common in it than they were.

SMILES	BL2 CD40 inh
Cn1ccc(=O)c2cc([N+](=O)[O-])ccc21	1.0
O=C(Nc1nc2ccccc2s1)c1ccc(OCC2CCCO2)cc1 (stereo not drawn)	55.6*
CC(C)NC(=O)Nc1ccc2c(c1)C(=O)N(C)C[C@H](C)[C@H](CN(C)S(C)(=O)=O)O2	5.3
CC(C)NC(=O)Nc1ccc2c(c1)C(=O)N(C)C[C@@H](C)[C@H](CN(C)S(C)(=O)=O)O2	1.9
CO[C@H](C(=O)N(C)C[C@@H]1OCc2ccccc2-c2ccccc2C(=O)N([C@H](C)CO)C[C@H]1C)c1ccccc1	-1.9[25 µM]
O=C(Nc1nc2nc(-c3ccccc3)cc(-c3ccccc3)n2n1)c1ccco1	27.4
O=C(Cc1ccccc1)N1CC[C@@H]2[C@@H](CO)Nc3ccc(-c4cccc(F)c4)cc3[C@@H]21	-15.9[25 µM]
COc1ccc(S(=O)(=O)Nc2ccc3c(c2)C(=O)N([C@@H](C)CO)C[C@H](C)[C@H](CN(C)Cc2ccc(C(F)(F)F)cc2)OCCCC[C@H](C)O3)cc1	58.7*[25 µM]
O=C(Nc1ccc(F)cc1)N1CC(=O)N2[C@@H](CO)[C@H](c3ccc(-c4ccc(F)cc4)cc3)[C@@H]2C1	38.8
COc1ccccc1-c1ccc([C@@H]2[C@@H](C#N)N(C(=O)NC(C)C)[C@@H]2CO)cc1	-22.8
O=c1[nH]c(C(F)(F)F)nc2ccccc12	-8.3
Cc1nc(Nc2nc3ccccc3o2)nc(C)c1C	5.7
CN1CCN(C(=O)C[C@@H]2CC[C@@H]3[C@H](COC[C@H](O)CN3C(=O)Nc3ccc4c(c3)OCO4)O2)CC1	-37.3[25 µM]
COc1ccc(S(=O)(=O)N2CC3(CN(Cc4ccccc4OC)[C@H](CO)c4[nH]c5cc(OC)ccc5c43)C2)cc1	-1.6
C[C@@H]1CN([C@H](C)CO)C(=O)c2ccccc2-c2ccccc2CO[C@H]1CN(C)C(=O)c1ccc(F)cc1	-18.7[25 µM]
N=c1cc(C2(O)CCCCC2)n2c(nc3ccccc32)s1	65.8*
CN1CCN(C(=O)C[C@H]2CC[C@H]3[C@@H](COC[C@H](O)CN3C(=O)Nc3ccc4c(c3)OCO4)O2)CC1	-39.0[25 µM]
O=C(Nc1ccc(S(=O)(=O)N2CCCC2)cc1)c1ccc(OCC2CCCO2)cc1 (stereo not drawn)	24.2
CC(C)NC(=O)N1[C@H](C#N)[C@@H](c2ccc(C#CC3CCCC3)cc2)[C@H]1CO	-2.1
C[C@@H]1CN([C@H](C)CO)C(=O)CCCn2nncc2CO[C@@H]1CN(C)CC1CCCC1	-5.3
CN1C[C@H]2[C@@H](c3ccccc31)[C@@H](CO)N2S(=O)(=O)c1ccccc1	-18.8[25 µM]
CO[C@@H]1CN(C)C(=O)c2cc(NC(=O)C3CCOCC3)ccc2OC[C@@H](C)N(CC2CC2)C[C@@H]1C	-3.4
CCCNC(=O)N1[C@H](C#N)[C@H](c2ccc(-c3cccnc3)cc2)[C@@H]1CO	13.5
Cc1ccc(-c2c(C#N)c(N)nc3c2CCCC3)o1	4.9
Cc1ccc(S(=O)(=O)c2ccc([N+](=O)[O-])o2)cc1	109.3*
SMILES	BL2 CD40 inh
Cc1ccccc1S(=O)(=O)/N=C(/Nc1nc2ccccc2s1)c1ccccc1	-78.1
Cc1ccc2nc(N(CCCN(C)C)C(=O)CS(=O)(=O)c3ccccc3)sc2c1	2.0
CC(C)NC(=O)N1[C@H](C#N)[C@H](c2ccc(C#CC3CCCCC3)cc2)[C@@H]1CO	9.4
CCN(CC)c1ccc(C(=O)O)cc1	-1.7
O=C(C1CCCC1)N1CC(=O)N2[C@H](C1)[C@H](c1ccc(-c3cccnc3)cc1)[C@@H]2CO	6.6
COC(=O)[C@@H]1[C@@H](CO)[C@@H]2Cn3c(ccc(-c4ccccc4OC)c3=O)[C@@H]2N1CC1CCCC1	4.4
COc1ccc(C#Cc2ccc([C@@H]3[C@H]4CN(C(=O)c5ccncc5)CCCCN4[C@H]3CO)cc2)cc1	-15.7[25 µM]
CSCCC(NC(=O)OC(C)(C)C)C(=O)Oc1ccc2c(=O)c(-c3ccc4c(c3)OCCO4)coc2c1 (stereo not drawn)	-3.3
N#Cc1cccc(-c2ccc([C@@H]3[C@@H](CO)N4CCCCN(C(=O)Nc5cccc(F)c5)C[C@H]34)cc2)c1	16.5[25 µM]
O=C1CNC[C@@H]2[C@@H](c3ccc(-c4ccccc4F)cc3)[C@H](CO)N12	-1.1[25 µM]
CC(C)OC(=O)c1cn(Cc2c(F)cccc2F)c2sc(-c3ccc(NC(=O)C(C)C)cc3)c(CN(C)Cc3ccccc3)c2c1=O	54.2*[25 µM]
C[C@@H]1CN([C@H](C)CO)C(=O)c2cc(NS(=O)(=O)c3ccc(Cl)cc3)ccc2O[C@@H](C)CCCCO[C@H]1CN(C)Cc1ccc(Cl)c(Cl)c1	27.5
Nc1nc2c(F)cccc2s1	-0.1
N#C[C@H]1N[C@@H](CO)[C@@H]1c1ccc(C#Cc2ccccc2F)cc1	+[25 µM]
CCOC(=O)C1=C(C)NC(C)=C(C(=O)OC)C1c1cccc([N+](=O)[O-])c1 (stereo not drawn)	-28.5
CC(=O)c1ccc(-c2cnc3c(NC=O)cc(-c4ccc(N5CCN(C)CC5)cc4)cn23)cc1	-24.6
O=C(NC1CCCC1)c1cc2nc(-c3ccccc3)cc(-c3ccccc3)n2n1	8.7
C[C@@H]1CN([C@H](C)CO)C(=O)c2cc(NC(=O)Nc3ccc4c(c3)OCO4)ccc2O[C@@H]1CN(C)C	6.5[25 µM]
C[C@@H]1CN([C@@H](C)CO)C(=O)c2c(c3ccccc3n2C)-c2ccccc2CO[C@H]1CN(C)S(=O)(=O)Cc1ccccc1	12.1
COc1ccc2c3c(n(C)c2c1)[C@H](CO)N(C(=O)C1CCOCC1)CC31CCN(C(=O)C2CCOCC2)CC1	1.2
CN1CCN(C(=O)C[C@@H]2CC[C@H]3[C@@H](COC[C@@H](O)CN3C(=O)Nc3ccc4c(c3)OCO4)O2)CC1	+[25 µM]
O=C(C[C@H]1C[C@H]2c3cc(NC(=O)NC4CCCCC4)ccc3O[C@H]2[C@@H](CO)O1)NC1CCCC1	2.9
O=C(c1ccccc1)N1CC[C@@H]2[C@H](CO)Nc3ccc(C#Cc4cccnc4)cc3[C@@H]21	0.6
c1ccc(-c2nc(-c3ccccn3)no2)cc1	87.3*
Cc1ccc(S(=O)c2ccc([N+](=O)[O-])c3nonc23)cc1 (stereo not drawn)	87.5*
SMILES	BL2 CD40 inh
CCOC(=O)N(C)C[C@H]1OCc2cn(nn2)CCCC(=O)N([C@H](C)CO)C[C@H]1C	2.6
Cc1ccc(C(=O)NCCN(C)C)c(C)c1	5.2
CCOC(=O)C1CCN(C(=O)c2cccnc2)CC1	5.8
c1cc2c(cc1C1=NNC(=NC3CC3)SC1)OCCO2	91.8*
O=C(N/N=C/c1ccc([N+](=O)[O-])o1)C1CCCC1	-2.3
CCCCCCN1Cc2ccccc2C1	-15.8
COc1ccc(OCc2cccc(C(=O)NN)c2)cc1	24.5*
O=C(/C=C/c1ccccc1)CCN1CCOCC1	-7.2
O=C(c1cccc(F)c1)N1CC[C@@H]2[C@@H](CO)Nc3ccc(-c4ccc(F)cc4)cc3[C@@H]21	-6.6
CCOC(=O)c1c(SCCN2CCCC2)n(-c2ccccc2)c(=S)n(-c2ccccc2)c1=O	51.3*
Cc1ccc(-c2cc(C(=O)N3CC(C)OC(C)C3)c3ccccc3n2)o1 (stereo not drawn)	113.8*
O=C(N[C@H]1CC[C@H](CCn2cc(C3CCCC3)nn2)O[C@H]1CO)c1cccnc1	13.0
COCC(=O)N1CC2(CN(S(C)(=O)=O)C2)c2c(n(C)c3cc(OC)ccc23)[C@H]1CO	2.8[25 µM]
CN(C)C(=O)c1cccc(-c2ccccc2[C@H]2[C@H](C#N)N(C(=O)C3CCCC3)[C@H]2CO)c1	0.4
N#Cc1cccc(-c2ccc([C@@H]3[C@H](CO)N4CCCCN(C(=O)Nc5cccc(F)c5)C[C@@H]34)cc2)c1	91.7*[25 µM]
O=C(C[C@@H]1C[C@@H]2c3cc(NC(=O)Nc4ccccc4)ccc3O[C@@H]2[C@@H](CO)O1)NCCN1CCCCC1	1.8[25 µM]
O=S(=O)(CCS(=O)(=O)c1ccccc1)c1ccccc1	1.7
C[C@@H]1CN([C@@H](C)CO)C(=O)c2c(c3ccccc3n2C)-c2ccccc2CO[C@@H]1CN(C)C(=O)CCC(F)(F)F	3.4[25 µM]
Cc1cnc(NC(=O)c2ccc(OCC3CCCO3)cc2)s1 (stereo not drawn)	80.4*
